# High-throughput results: PubChem, Columbia University Molecular Screening Center
# VCAM1 TNFa inh: reduces TNF alpha induced VCAM1 expression in HUVEC; inhibition, % at 2 µM; hit rate 0.48% among 95,000; HUVEC TNFa-induced VCAM-1 immunofluorescence, high-content imaging;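 active = inhibition above the batch mean plus 3 SD, with images confirmed as a hit by eye, cut at about 37% in these data; inconclusive = inhibition above that limit but hit not confirmed in images; inactive = inhibition not above that limit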;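 also: 0% = TNF-stimulated DMSO wells and 100% = unstimulated control wells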
# HUVEC tox TNFa: toxic to HUVEC cells under TNF alpha stimulation. HUVEC TNFalpha-stimulated, Hoechst cell count, imaging. cell count reduction, % at 2 µM. hit rate 0.17% among 93,000. AID 848;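 active = cell count reduction exceeding the screen mean by over 5 SD, scaled to untreated wells per plate, cut at about 78% in these data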;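 also: cells counted after 24 h of TNF alpha exposure following the 1 h pretreatment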
# E-sel TNF inh: blocks E-selectin expression induced by TNF alpha; AID 1246; inhibition, % at 2 µM; HUVEC TNFa-induced E-selectin immunofluorescence, high content; hit rate 0.71% among 120,000;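 active = inhibition above the batch mean plus 3 SD, and confirmed as a hit on visual image review, cut at about 43% in these data; inconclusive = passes the inhibition cutoff but fails visual image review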;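 also: 0% = TNF-stimulated DMSO wells and 100% = unstimulated control wells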
# F-actin modifier: alters cytoskeleton assembly in HUVEC cells; HUVEC TNFa F-actin phalloidin imaging, high content; inhibition, % at 2 µM; hit rate 0.18% among 91,000;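 active = inhibition above the batch mean plus 3 SD and confirmed as a hit by visual image inspection, cut at about 30% in these data, passing the limit was not always enough; inconclusive = above the inhibition threshold but rejected on visual inspection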
# * = called active by the depositor; ? = inconclusive; . = not tested or not shown. An excerpt weighted towards active compounds, which were near 1.2% of everything screened.
SMILES,VCAM1 TNFa inh,HUVEC tox TNFa,E-sel TNF inh,F-actin modifier
CC1CCCN(CC(O)CN)C1 (stereo unspecified),0,-11,-3,-4
Cc1ccc(S(=O)(=O)Nc2ccc(NC(=O)Nc3ccc(F)cc3F)cc2)cc1,.,.,82*,.
COc1ccc(S(=O)(=O)N(Cc2nc3ccccc3c(=O)[nH]2)C2CCCC2)cc1,-28,-20,-31,29
CC1CC(=O)NN=C1c1ccc(NCCO)c([N+](=O)[O-])c1 (stereo unspecified),40*,25,-21,-41
COC(=O)/C=C/S(=O)(=O)c1ccc(NC(C)=O)cc1,1,-26,92*,-6
COc1ccccc1N(CC(=O)N/N=C(\C)c1cccc(Br)c1)S(C)(=O)=O,.,.,-15,.
CCSc1nc2ccccc2n1CC(N)=O,-8,-25,-28,4
CNC(=S)N/N=C(\C)c1ccc(N2CCOCC2)cc1,.,.,3,.
CCOc1cc(N2CCOCC2)c(OCC)cc1NS(=O)(=O)c1ccc(Cl)s1,3,2,89*,-34
CC(C)(C)NC(=O)NC(=O)CSc1ncn[nH]1,.,.,100*,.
O=C(c1ccco1)N(Cc1ccc([N+](=O)[O-])cc1)c1ccc(Br)cc1,-28,8,-22,7
COc1ccc(C2=Nn3c(nnc3-c3ccccc3)SC2)cc1OC,14,-10,-4,14
COc1ccc(-c2c/c(=N\c3nc(-c4ccccc4)c(C)s3)c3ccccc3o2)cc1O,51*,55,1,18
COc1ccc(C(=O)Nc2cc(C(=O)c3ccccc3)c(C)oc2=O)cc1,3,-5,.,-28
O=S(=O)(NCCc1cn2ccccc2n1)c1ccc(F)c(C(F)(F)F)c1,17,-13,.,-9
COC(=O)c1cc2sc(Cl)cc2n1CC(=O)Nc1cccc(SC)c1,-6,12,65*,34
N#CCSc1nc2c(cc1C#N)CCCCCC2,10,-16,-5,-1
CN(C)c1ccc(NC(=S)NC(=O)/C=C/c2ccc(Cl)cc2)cc1,-2,-8,87*,-13
COC(=O)c1cc(S(=O)(=O)N2CCOCC2)c(N2CCOCC2)cc1N1CCOCC1,.,.,56*,.
Cc1ccc2c(c1)c1c(n2CC(O)Cn2c(C)nc3ccccc32)/C(=N\O)CCC1 (stereo unspecified),1,1,-2,1
O=S(=O)(c1ccc2c(c1)OCCCO2)N1CCNCC1,84*,84*,.,-40
COc1ccc(C(=O)c2ccc(N(C)C)cc2)c(OC)c1,8,-29,.,0
OC(COCC1CC=CCC1)Cn1cnc2ccccc21 (stereo unspecified),17,-26,-20,8
COc1ccc(/C=C2\CCc3ccccc3C2=O)cc1OC,18,-16,23,1
O=C(Nc1cccc(C(F)(F)F)c1)c1cccnc1N1CCN(c2ccccc2)CC1,-7,2,10,1
SMILES,VCAM1 TNFa inh,HUVEC tox TNFa,E-sel TNF inh,F-actin modifier
CN(c1ccccc1)S(=O)(=O)c1ccc(NC(=S)Nc2ccccc2)cc1,-15,-17,87*,6
CCCCNC(=O)C1CC(c2cccc([N+](=O)[O-])c2)=NO1 (stereo unspecified),11,-14,-22,11
Cc1cccc(NCC(=O)N/N=C/c2cccc(Br)c2)c1,.,.,3,.
COc1cc(S(=O)(=O)NC2CCCC2)ccc1Cl,9,-24,0,-1
O=[N+]([O-])c1cnccc1Nc1ccc(F)cc1,53*,94*,7,85*
Cc1cccnc1N(C(=O)Nc1ccccc1)C1=NCC(C)(C)S1,42*,57,-5,8
Cc1oc(-c2ccccc2F)nc1CS(=O)(=O)CC(=O)N1CCN(c2ccccc2)CC1,-9,-8,.,8
COc1ccc2cc(CCNC(=O)C(C)C)c(=O)[nH]c2c1,.,.,96*,.
O=C(COc1ccccc1-c1ccccc1)N/N=C/c1cccc2ccccc12,69*,55,17,-31
Cc1cc(C)n(-c2nc(-c3cccc(Cl)c3)cs2)n1,90*,86*,.,-28
O=C1c2ccccc2NC(c2ccc(Cl)cc2Cl)N1O (stereo unspecified),4,-28,-4,29
CC(C)=C1SC(N2CCN(c3ccc(Cl)cc3)CC2)=NC1=O,.,.,5,.
Cc1ccccc1OCCCC(=O)Nc1ccc(N2CCOCC2)cc1,.,.,76*,.
Cc1n[nH]c(C)c1C(=O)CC1(O)C(=O)N(CCc2ccccc2)c2ccc(Br)cc21 (stereo unspecified),-11,-10,-7,11
Cn1nnnc1SCc1nnc(-c2ccc(Cl)cc2)o1,9,-46,63*,14
CC1CC(Nc2ccccc2)=CC(=O)O1 (stereo unspecified),16,-5,44*,10
CCn1c(SCC(=O)Nc2ccccc2)nnc1C1CCCCC1,-6,-22,60*,23
O=C(NC(=S)Nc1ccc(S(=O)(=O)Nc2nccs2)cc1)c1ccc(F)cc1,.,.,4,.
Cc1cccc(OCc2nnc(N)s2)c1C,-8,-17,71*,26
COc1ccccc1N1CCN(C(=O)CSc2nc(-c3ccco3)cc(C(F)(F)F)n2)CC1,-5,-21,-17,34
COc1ccc(CCNC(=O)CSc2nc(-c3ccco3)cc(C(F)(F)F)n2)cc1OC,10,-19,68*,-24
Cn1cnc2cc(NCc3cccs3)ccc21,.,.,-13,.
COc1ccc(-c2cc(C(F)(F)F)nc(NCc3ccco3)n2)cc1OC,1,-36,.,17
O=C(NCCN1C(=O)CSC1=O)c1ccccc1,-2,-1,69*,-1
Cc1cccc(C(=O)O/N=C/c2ccc(Br)cc2)c1,.,.,1,.
SMILES,VCAM1 TNFa inh,HUVEC tox TNFa,E-sel TNF inh,F-actin modifier
CCCCCCN1C(=O)C(O)=C(C(C)=O)C1c1ccccc1[N+](=O)[O-] (stereo unspecified),.,.,6,.
C=CCn1c(SCc2c(C)noc2C)nc2ccccc2c1=O,60*,36,3,13
COc1ccc(N/C=C/C(=O)c2ccc(C)cc2)c([N+](=O)[O-])c1,-6,-7,65*,19
CC(C)c1ccc(-n2ccnc2SCC(=O)O)cc1,.,.,-6,.
COc1ccc(C2C3=C(CC(C)(C)CC3=O)Nc3cc4c(cc32)OCO4)cc1 (stereo unspecified),16,5,6,-25
Cc1cccc(NC(=O)Cn2nc(C(F)(F)F)cc2C2CC2)c1,-48,-13,-27,40*
Cc1ncc(N=Nc2ccc(F)cc2)c(-c2ccc(Cl)cc2)n1,-8,-4,8,16
O=C(N/N=C/c1ccc(O)cc1)c1ccc(COc2cc(Cl)ccc2Cl)o1,23,-6,96*,-40
COc1ccc2c(-c3cccnc3)cc(=O)[nH]c2c1,-9,-11,-11,-8
CC1=C(C(=O)N(C)Cc2ccccc2)C2(CCC(C)CC2)OC1=O (stereo unspecified),21,37,.,-18
COc1ccc(NC(=O)Nc2cccc(C)n2)cc1,.,.,-17,.
O=S(=O)(c1cccs1)N1CCN(CC(O)COc2cccc(Br)c2)CC1 (stereo unspecified),94*,55,-8,-13
